Data taken from PubChem BioAssay (EPA / NIEHS).
Where “and” joins values, the source holds several entries; their conditions need not be identical. Equal values may be shown once. The source holds several records for some structures; these can differ, active in one and inactive in another. Calls of active or inactive are those of the source. How the source made its calls: active means hit-call score of the fitted dose curve at least 0.9, where 1 is the maximum; inactive means score below 0.9.

Tests used:
Decorin, DCN (gene 1634) = test: BSK_MyoF_Decorin: BioMAP Diversity Plus: MyoF Assay for Decorin Biomarker Activity (AID 2284265); conditions: primary human lung fibroblasts
Method in brief: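 In this multiplexed fibroblast system, secreted or surface decorin is detected by ELISA one day after dosing, with increases scored against the DMSO vehicle.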

[1] = BSK_MyoF_SRB: Viability Assessment in the BioMAP Diversity Plus: MyoF Assay (AID 2284267); conditions: primary human lung fibroblasts;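 further: total protein by SRB absorbance in parallel cultures as cytotoxicity measure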
Method in brief: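 Lung fibroblast cultures, 24 h post-dose; fix 10% TCA, stain 0.1% SRB, read 560 nm. Signal = total protein as cytotoxicity measure; fitted relative to DMSO negative control.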

[2] = read-out: Matrix Metallopeptidase 1 (MMP1), MMP1 (gene 4312); test: BSK_MyoF_MMP1: BioMAP Diversity Plus: MyoF Assay for Matrix Metallopeptidase 1 (MMP1) Biomarker Activity (AID 2284268); conditions: primary human lung fibroblasts
Method in brief: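 Fibroblasts from human lung receive compound for 24 h before ELISA quantitation of MMP1. DMSO serves as baseline, and the endpoint is fitted for signal gain.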

[3] = read-out: TIMP metallopeptidase inhibitor 1 (TIMP1), TIMP1 (gene 7076); test: BSK_MyoF_TIMP1: BioMAP Diversity Plus: MyoF Assay for TIMP metallopeptidase inhibitor 1 (TIMP1) Biomarker Activity (AID 2284269); conditions: primary human lung fibroblasts
Method in brief: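 ELISA quantified TIMP-1 levels after 24 h dosing of primary human lung fibroblasts, with DMSO as baseline. Parallel SRB total protein staining (0.1% SRB after TCA fixation, 560 nm) flagged overt cytotoxicity.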

CD90, THY1 (gene 7070) = test: BSK_BF4T_CD90: BioMAP Diversity Plus: BF4T Assay for CD90 Biomarker Activity (AID 2284262); conditions: primary human bronchial epithelial cells with fibroblasts
Method in brief: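 CD90 levels by ELISA after 24 h treatment of human bronchial epithelial cell/dermal fibroblast cultures, analysed versus DMSO. Overt cytotoxicity checked in parallel cultures by sulforhodamine B staining.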

[4] = read-out: Interleukin-8 (IL8), CXCL8 (gene 3576); test: BSK_BF4T_IL8: BioMAP Diversity Plus: BF4T Assay for Interleukin-8 (IL8) Biomarker Activity (AID 2284263); conditions: primary human bronchial epithelial cells with fibroblasts
Method in brief: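 Human bronchial epithelial cells with dermal fibroblasts co-culture; IL-8 measured by ELISA 24 hours after dosing, fitted vs DMSO. Cytotoxicity tracked in parallel cultures by SRB total-protein staining.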

[5] = read-out: Interleukin-1 alpha (IL1a), IL1A (gene 3552); test: BSK_BF4T_IL1a: BioMAP Diversity Plus: BF4T Assay for Interleukin-1 alpha (IL1a) Biomarker Activity (AID 2284264); conditions: primary human bronchial epithelial cells with fibroblasts
Method in brief: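 ELISA read-out of IL-1α from bronchial epithelial cell/dermal fibroblast co-cultures 24 h after compound addition. Increases scored against DMSO negative control. Cytotoxicity monitored by sulforhodamine B staining of parallel cultures.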

[6] = read-out: Matrix Metallopeptidase 3 (MMP3), MMP3 (gene 4314); test: BSK_BF4T_MMP3: BioMAP Diversity Plus: BF4T Assay for Matrix Metallopeptidase 3 (MMP3) Biomarker Activity (AID 2284271); conditions: primary human bronchial epithelial cells with fibroblasts
Method in brief: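 MMP-3 level read by ELISA after 24 h chemical exposure of bronchial epithelial cell/dermal fibroblast co-cultures, fitted upward relative to DMSO. Parallel cultures stained with 0.1% SRB after TCA fixation gauge overt cytotoxicity.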

[7] = read-out: Tissue plasminogen activator (tPA), PLAT (gene 5327); test: BSK_BF4T_tPA: BioMAP Diversity Plus: BF4T Assay for Tissue plasminogen activator (tPA) Biomarker Activity (AID 2284272); conditions: primary human bronchial epithelial cells with fibroblasts
Method in brief: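 tPA level quantified by ELISA at 24 h post-treatment in bronchial epithelial/dermal fibroblast co-cultures, gain of signal scored against DMSO baseline. Parallel cultures stained with 0.1% SRB (560 nm) to flag overt cytotoxicity.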

[8] = BSK_BF4T_SRB: Viability Assessment in the BioMAP Diversity Plus: BF4T Assay (AID 2284274); conditions: primary human bronchial epithelial cells with fibroblasts;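 on AC50: total cell protein by sulforhodamine B staining as a cytotoxicity measure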
Method in brief: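 Cytotoxicity measured as total protein: cells fixed with 10% TCA, stained with 0.1% SRB, read at 560 nm. Bronchial epithelial/dermal fibroblast co-culture, 24 h after dosing, with positive-direction fitting relative to DMSO.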

Measured: AC50

COc1cccc(O)c1
inactive: Decorin, DCN (gene 1634) | [1] | [2] | [3]

O=C(O)CCC(F)(F)C(F)(F)C(F)(F)C(F)(F)C(F)(F)C(F)(F)F
inactive: CD90, THY1 (gene 7070) | [4] | [5] | Decorin, DCN (gene 1634) | [1] | [2] | [3] | [6] | [7] | [8]

Oc1cc2ccccc2cc1O
inactive: Decorin, DCN (gene 1634) | [1] | [2] | [3]

C[C@]12CC[C@@H]3c4ccc(O)cc4CC[C@H]3[C@@H]1C[C@@H](O)[C@@H]2O
inactive: Decorin, DCN (gene 1634) | [1] | [2] | [3]

Cc1cccc2c1ccc1ccccc12
inactive: Decorin, DCN (gene 1634) | [1] | [2] | [3]

CC1=NN(c2ccccc2)C(=O)C1
inactive: Decorin, DCN (gene 1634) | [1] | [2] | [3]

CCCCC(CC)C(=O)OCCOCCOCCOCCOC(=O)C(CC)CCCC (centres undefined)
inactive: Decorin, DCN (gene 1634) | [1] | [2] | [3]

O=C(CC(=O)C(F)(F)C(F)(F)C(F)(F)F)c1cccs1
inactive: CD90, THY1 (gene 7070) | Decorin, DCN (gene 1634) | [1] | [2] | [3]
active: CD90, THY1 (gene 7070) 9.69 µM | [4] 52.8 µM and 55.1 µM | [5] 43 µM and 45 µM | [6] 37.6 µM and 25.2 µM | [7] 30 µM | [8] 23.9 µM and 26.7 µM

CCCCCc1ccc(O)cc1
inactive: Decorin, DCN (gene 1634)
active: [1] 28.7 µM | [2] 36.6 µM | [3] 20 µM

O=C(NO)c1ccccc1
inactive: Decorin, DCN (gene 1634) | [1] | [2] | [3]

O=C(O)CCC(F)(F)C(F)(F)C(F)(F)C(F)(F)C(F)(F)F
inactive: CD90, THY1 (gene 7070) | [4] | [5] | Decorin, DCN (gene 1634) | [1] | [2] | [3] | [6] | [7] | [8]

O=P(O)(O)CCC(F)(F)C(F)(F)C(F)(F)C(F)(F)C(F)(F)C(F)(F)F
active: [7] 14.6 µM
inactive: CD90, THY1 (gene 7070) | [4] | [5] | Decorin, DCN (gene 1634) | [1] | [2] | [3] | [6] | [7] | [8]

CN(CCO)S(=O)(=O)C(F)(F)C(F)(F)C(F)(F)C(F)(F)C(F)(F)C(F)(F)C(F)(F)C(F)(F)F
active: [4] 24.5 nM
inactive: CD90, THY1 (gene 7070) | [4] | [5] | Decorin, DCN (gene 1634) | [1] | [2] | [3] | [6] | [7] | [8]

C=CC(=C)CC/C=C(\C)CCC=C(C)C
inactive: Decorin, DCN (gene 1634) | [1] | [2] | [3]

C=COC(=O)C(C)(C)CCCCCC
active: Decorin, DCN (gene 1634) 31.7 µM | [1] 30.9 µM
inactive: [2] | [3]

O=C1c2ccc(O)c(O)c2C(=O)c2c(O)ccc(O)c21
inactive: Decorin, DCN (gene 1634) | [1] | [2] | [3]

CCOC(=O)CN[C@@H](C(=O)N1CC[C@H]1C(=O)NCc1ccc(/C(N)=N/O)cc1)C1CCCCC1
inactive: Decorin, DCN (gene 1634) | [1] | [2] | [3]

O=C(NCc1ncc(C(F)(F)F)cc1Cl)c1c(Cl)cccc1Cl
inactive: Decorin, DCN (gene 1634) | [1] | [2] | [3]

COCN(COC)c1nc(N(COC)COC)nc(N(COC)COC)n1
inactive: Decorin, DCN (gene 1634) | [1] | [2] | [3]
